# Measurements from PubChem BioAssay AID1851 (National Center for Advancing Translational Sciences (NCATS), 2009).
# In all, about 16,000 compounds went through this assay and about 4,000 (25%) were called active. Inconclusive results (about 26%) are left out. Not all results are given here. A number with no mark means an inactive call. Calls follow the shape of the dose curve; as a rule, active = well fitted curve in the direction sought with a large enough effect; inconclusive = small, poorly fitted or top-dose-only effect, or effect the other way; inactive = no such curve, though single readings can be large or run the other way.
# Target: Cytochrome P450 2C9 (Homo sapiens) (UniProt P11712)
# Sequence (P11712 whole entry, looked up): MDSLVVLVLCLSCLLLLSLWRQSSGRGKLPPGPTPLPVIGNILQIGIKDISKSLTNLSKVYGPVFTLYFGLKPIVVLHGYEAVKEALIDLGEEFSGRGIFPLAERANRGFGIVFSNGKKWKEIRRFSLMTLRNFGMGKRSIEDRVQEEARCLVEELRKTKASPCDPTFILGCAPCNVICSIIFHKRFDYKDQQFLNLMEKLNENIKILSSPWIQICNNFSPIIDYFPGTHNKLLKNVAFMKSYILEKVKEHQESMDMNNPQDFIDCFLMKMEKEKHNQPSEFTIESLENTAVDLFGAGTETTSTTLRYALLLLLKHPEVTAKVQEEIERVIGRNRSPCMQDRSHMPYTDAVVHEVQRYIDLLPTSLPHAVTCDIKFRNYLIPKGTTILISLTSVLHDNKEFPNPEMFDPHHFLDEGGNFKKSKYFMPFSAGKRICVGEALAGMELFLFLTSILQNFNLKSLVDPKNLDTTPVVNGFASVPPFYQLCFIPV
# Assay: Cytochrome panel assay with activity outcomes
# Conditions: recombinant CYP, pro-luciferin dealkylation, luminescence, p450-cyp2c9; series mostly up to 57.1 µM; activity, negative = inhibition: at the top concentration
# % is scaled to controls: 0 for no effect and ±100 for the full control effect.
SMILES,AC50,"activity, negative = inhibition"
Cc1ccc(NC(=O)/C(=C/c2cccc([N+](=O)[O-])c2)NC(=O)C2CCCCC2)c(C)c1,,-13.7%
Cn1c(=O)[nH]c2ncn(C)c2c1=O,,4.36%
CCNc1ncc2nc(-c3ccccc3)c(=O)n(C)c2n1,12.6 µM (active),
Cc1nn(Cc2ccc([N+](=O)[O-])cc2)c(=O)n1-c1cccc(F)c1,,-24.2%
Fc1ccccc1NC(=S)NCCc1ccccc1,7.94 µM (active),
CCCCc1ccc(NC(=S)NCc2cccs2)cc1,12.6 µM (active),
O=C(NC(NCc1ccccc1)C(Cl)(Cl)Cl)c1cccnc1 (centres undefined),14.1 µM (active),
COc1ccccc1-c1cc(NCc2cccs2)ncn1,,17.3% [at 2.29 µM]
O=C(Cn1cnc2ccccc21)NC(c1ccccc1)c1ccccc1,15.8 µM (active),
CCOC(=O)c1nnn(-c2nonc2N)c1-c1ccc(C)cc1,11.2 µM (active),
CC[C@H]1CN(C)[C@H]2Cc3c([nH]c4ccccc34)C(=O)C[C@H]1[C@H]2C(=O)OC,,-5.96% [at 11.4 µM]
C[N+](C)(C)CCO,inactive,
O=C1C=C(N2CCN(c3ccccn3)CC2)C(=O)c2c(O)ccc(O)c21,,-10.2% [at 11.4 µM]
COc1ccccc1S(=O)(=O)Nc1ccc(-c2nnc3n2CCCCC3)cc1,,-3.81%
Cc1ccccc1OCCCn1c(=O)sc2ccccc21,5.01 µM (active),
COc1cc(Br)c(C(C)NC(=O)c2cccc(Br)c2)cc1OC (centres undefined),2.82 µM (active),
Nc1ncnc2c1ncn2C1CCCC1,,-3.04%
CC1=NN(c2ccccc2)C(=O)[C@@H]1N=Nc1ccc(S(N)(=O)=O)cc1,,3.33% [at 11.4 µM]
O=C(c1cc(-c2cccs2)on1)N1CCN(c2ccc(F)cc2)CC1,1.58 µM (active),
O=C(c1coc2ccccc2c1=O)N1CCN(c2cccc(C(F)(F)F)c2)CC1,12.6 µM (active),
CN(C)Cc1ccccc1-c1cncnc1NC1CC1,,8.78% [at 2.29 µM]
CN1CCN(C(=O)c2ccc(-n3cccc3)cc2)CC1,,9.87%
COc1cc(C2C(C#N)=C(N)N(Nc3ccccc3)C3=C2C(=O)CC(C)(C)C3)ccc1OCc1cccc(F)c1 (centres undefined),3.98 µM (active),
c1ccc(CSCCc2ccncc2)cc1,0.316 µM (active),
CCc1cc2cc(C)c(C)cc2nc1SCC(=O)NNC(=O)c1ccco1,inactive,
C/C(=N\NC(=O)c1cccc(Br)c1)c1ccc(Br)cc1,,-20.4%
O=c1c(-c2ccccc2)nc2cncnc2n1C1CC1,,-16.8%
c1nc(NC2CC2)c2cc(-c3ccoc3)ccc2n1,,-5.58% [at 2.29 µM]
Cc1ccccc1CS(=O)(=O)Cc1ccc(C(=O)NCc2cccnc2)o1,5.01 µM (active),
